# Data as given in PubChem BioAssay AID1159580 (chemical genetic matrix, 2015).
# The campaign covered roughly 5,500 compounds. About 2,000 (36%) were called active. Inconclusive results (about 18%) are left out. The list shows a part of the results. Values without a mark were called inactive. No stated cut-off is given here; in the data, active means normalized growth mostly below about 0.91 (no sharp cut-off); inconclusive means no clear call, values can overlap the other calls; inactive means mostly above about 0.92.
# Test: chemical genetic growth profiling, strain panel (AID 1159580);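 further: tested at 20 µM; growth read once vehicle control cultures reached saturation at 30 °C; 1 = growth at the plate median or of vehicle wells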
# Conditions: growth OD
compound,measurement,setting,value
COc1ccc(-c2coc3cc(OC)cc(O)c3c2=O)cc1,normalized growth,"S. cerevisiae deletion strains, locus YAL013W, strain DEP1, stronger effect = lower value",0.962
same,normalized growth,"S. cerevisiae deletion strains, locus YBR021W, strain FUR4, stronger effect = lower value",0.862
same,normalized growth,"S. cerevisiae deletion strains, locus YBR229C, strain ROT2, stronger effect = lower value",0.98
same,normalized growth,"S. cerevisiae deletion strains, locus YCL029C, strain bik1, stronger effect = lower value",0.966
same,normalized growth,"S. cerevisiae deletion strains, locus YDL035C, strain GPR1, stronger effect = lower value",0.959
same,normalized growth,"S. cerevisiae deletion strains, locus YDL074C, strain BRE1, stronger effect = lower value",0.91
same,normalized growth,"S. cerevisiae deletion strains, locus YDL101C, strain DUN1, stronger effect = lower value",0.98
same,normalized growth,"S. cerevisiae deletion strains, locus YDL134C, strain PPH21, stronger effect = lower value",0.982
same,normalized growth,"S. cerevisiae deletion strains, locus YDL185W, strain tfp1, stronger effect = lower value",0.968
same,normalized growth,"S. cerevisiae deletion strains, locus YDL192W, strain arf1, stronger effect = lower value",0.96
same,normalized growth,"S. cerevisiae deletion strains, locus YDR101C, strain arx1, stronger effect = lower value",0.96
same,normalized growth,"S. cerevisiae deletion strains, locus YDR150W, strain NUM1, stronger effect = lower value",0.991
same,normalized growth,"S. cerevisiae deletion strains, locus YDR162C, strain NBP2, stronger effect = lower value",0.983
same,normalized growth,"S. cerevisiae deletion strains, locus YDR318W, strain mcm21, stronger effect = lower value",0.922
same,normalized growth,"S. cerevisiae deletion strains, locus YDR388W, stronger effect = lower value",0.957
same,normalized growth,"S. cerevisiae deletion strains, locus YDR502C, strain sam2, stronger effect = lower value",0.967
same,normalized growth,"S. cerevisiae deletion strains, locus YEL061C, strain CIN8, stronger effect = lower value",0.982
same,normalized growth,"S. cerevisiae deletion strains, locus YER110C, stronger effect = lower value",0.958
same,normalized growth,"S. cerevisiae deletion strains, locus YER155C, strain BEM2, stronger effect = lower value",0.967
same,normalized growth,"S. cerevisiae deletion strains, locus YER167W, strain BCK2, stronger effect = lower value",0.933
same,normalized growth,"S. cerevisiae deletion strains, locus YGL078C, strain dbp3, stronger effect = lower value",0.978
same,normalized growth,"S. cerevisiae deletion strains, locus YGL086W, strain mad1, stronger effect = lower value",0.955
same,normalized growth,"S. cerevisiae deletion strains, locus YGL248W, strain PDE1, stronger effect = lower value",0.976
same,normalized growth,"S. cerevisiae deletion strains, locus YGR078C, strain PAC10, stronger effect = lower value",0.952
same,normalized growth,"S. cerevisiae deletion strains, locus YGR135W, strain pre9, stronger effect = lower value",0.94
same,normalized growth,"S. cerevisiae deletion strains, locus YGR229C, strain SMI1, stronger effect = lower value",0.924
same,normalized growth,"S. cerevisiae deletion strains, locus YGR252W, strain gcn5, stronger effect = lower value",0.768
same,normalized growth,"S. cerevisiae deletion strains, locus YHR030C, strain SLT2, stronger effect = lower value",0.972
same,normalized growth,"S. cerevisiae deletion strains, locus YHR079C, strain IRE1 (second series), stronger effect = lower value",0.935
same,normalized growth,"S. cerevisiae deletion strains, locus YHR094C, strain hxt1, stronger effect = lower value",0.976
same,normalized growth,"S. cerevisiae deletion strains, locus YHR129C, strain ARP1, stronger effect = lower value",0.967
same,normalized growth,"S. cerevisiae deletion strains, locus YHR200W, strain rpn10, stronger effect = lower value",0.957
same,normalized growth,"S. cerevisiae deletion strains, locus YIL066C, strain RNR3, stronger effect = lower value",0.975
same,normalized growth,"S. cerevisiae deletion strains, locus YIL073C, strain SPO22, stronger effect = lower value",0.905
same,normalized growth,"S. cerevisiae deletion strains, locus YIL125W, strain kgd1, stronger effect = lower value",0.969
same,normalized growth,"S. cerevisiae deletion strains, locus YIR030C, strain dcg1, stronger effect = lower value",0.97
same,normalized growth,"S. cerevisiae deletion strains, locus YJL095W, strain BCK1, stronger effect = lower value",0.907
same,normalized growth,"S. cerevisiae deletion strains, locus YJL134W, strain LCB3, stronger effect = lower value",0.986
same,normalized growth,"S. cerevisiae deletion strains, locus YJL168C, strain set2, stronger effect = lower value",0.975
same,normalized growth,"S. cerevisiae deletion strains, locus YJL187C, strain SWE1 (second series), stronger effect = lower value",0.972
same,normalized growth,"S. cerevisiae deletion strains, locus YJR043C, strain POL32, stronger effect = lower value",0.911
same,normalized growth,"S. cerevisiae deletion strains, locus YJR075W, strain HOC1, stronger effect = lower value",0.951
same,normalized growth,"S. cerevisiae deletion strains, locus YKL009W, strain mrt4, stronger effect = lower value",0.919
same,normalized growth,"S. cerevisiae deletion strains, locus YKL068W, stronger effect = lower value",0.989
same,normalized growth,"S. cerevisiae deletion strains, locus YKL085W, strain MDH1 (second series), stronger effect = lower value",0.982
same,normalized growth,"S. cerevisiae deletion strains, locus YKL085W, strain MDH1, stronger effect = lower value",0.982
same,normalized growth,"S. cerevisiae deletion strains, locus YKL190W, strain CNB1, stronger effect = lower value",0.979
same,normalized growth,"S. cerevisiae deletion strains, locus YKR001C, strain vps1, stronger effect = lower value",0.898 (active)
same,normalized growth,"S. cerevisiae deletion strains, locus YLR039C, strain RIC1, stronger effect = lower value",0.971
same,normalized growth,"S. cerevisiae deletion strains, locus YLR058C, strain SHM2, stronger effect = lower value",0.974
same,normalized growth,"S. cerevisiae deletion strains, locus YLR102C, strain apc9, stronger effect = lower value",0.969
same,normalized growth,"S. cerevisiae deletion strains, locus YLR262C, strain YPT6, stronger effect = lower value",0.959
same,normalized growth,"S. cerevisiae deletion strains, locus YLR268W, strain sec22, stronger effect = lower value",0.957
same,normalized growth,"S. cerevisiae deletion strains, locus YLR330W, strain CHS5, stronger effect = lower value",0.977
same,normalized growth,"S. cerevisiae deletion strains, locus YLR342W, strain FKS1 (second series), stronger effect = lower value",0.859
same,normalized growth,"S. cerevisiae deletion strains, locus YLR371W, strain rom2, stronger effect = lower value",0.969
same,normalized growth,"S. cerevisiae deletion strains, locus YLR418C, strain cdc73, stronger effect = lower value",0.889
same,normalized growth,"S. cerevisiae deletion strains, locus YML016C, strain PPZ1, stronger effect = lower value",0.975
same,normalized growth,"S. cerevisiae deletion strains, locus YML032C, strain rad52, stronger effect = lower value",0.94
same,normalized growth,"S. cerevisiae deletion strains, locus YML124C, strain tub3, stronger effect = lower value",0.974
same,normalized growth,"S. cerevisiae deletion strains, locus YMR078C, strain ctf18, stronger effect = lower value",0.96
same,normalized growth,"S. cerevisiae deletion strains, locus YMR223W, strain ubp8, stronger effect = lower value",0.94
same,normalized growth,"S. cerevisiae deletion strains, locus YMR263W, strain SAP30, stronger effect = lower value",0.967
same,normalized growth,"S. cerevisiae deletion strains, locus YMR307W, strain GAS1, stronger effect = lower value",0.81
same,normalized growth,"S. cerevisiae deletion strains, locus YNL067W, strain RPL9B, stronger effect = lower value",0.977
same,normalized growth,"S. cerevisiae deletion strains, locus YNL128W, strain TEP1, stronger effect = lower value",0.994
same,normalized growth,"S. cerevisiae deletion strains, locus YNL153C, strain GIM3, stronger effect = lower value",0.995
same,normalized growth,"S. cerevisiae deletion strains, locus YNL233W, strain BNI4, stronger effect = lower value",0.923
same,normalized growth,"S. cerevisiae deletion strains, locus YNL250W, strain rad50, stronger effect = lower value",0.968
same,normalized growth,"S. cerevisiae deletion strains, locus YNL271C, strain bni1, stronger effect = lower value",0.973
same,normalized growth,"S. cerevisiae deletion strains, locus YNL298W, strain CLA4, stronger effect = lower value",0.928
same,normalized growth,"S. cerevisiae deletion strains, locus YNL307C, strain MCK1, stronger effect = lower value",0.805 (active)
same,normalized growth,"S. cerevisiae deletion strains, locus YNL322C, strain KRE1, stronger effect = lower value",0.985
same,normalized growth,"S. cerevisiae deletion strains, locus YNR052C, strain pop2, stronger effect = lower value",0.968
same,normalized growth,"S. cerevisiae deletion strains, locus YOL006C, strain TOP1, stronger effect = lower value",0.863
same,normalized growth,"S. cerevisiae deletion strains, locus YOL012C, strain htz1",1.51
same,normalized growth,"S. cerevisiae deletion strains, locus YOL147C, strain pex11, stronger effect = lower value",0.969
same,normalized growth,"S. cerevisiae deletion strains, locus YOR061W, strain CKA2, stronger effect = lower value",0.996
same,normalized growth,"S. cerevisiae deletion strains, locus YOR069W, strain VPS5, stronger effect = lower value",0.984
same,normalized growth,"S. cerevisiae deletion strains, locus YOR136W, strain idh2, stronger effect = lower value",0.971
same,normalized growth,"S. cerevisiae deletion strains, locus YOR144C, strain elg1, stronger effect = lower value",0.975
same,normalized growth,"S. cerevisiae deletion strains, locus YOR184W, strain ser1, stronger effect = lower value",0.872 (active)
same,normalized growth,"S. cerevisiae deletion strains, locus YOR316C, strain cot1, stronger effect = lower value",0.96
same,normalized growth,"S. cerevisiae deletion strains, locus YPL055C, strain LGE1, stronger effect = lower value",0.92
same,normalized growth,"S. cerevisiae deletion strains, locus YPL241C, strain CIN2, stronger effect = lower value",0.987
same,normalized growth,"S. cerevisiae deletion strains, locus YPR119W, strain clb2, stronger effect = lower value",0.972
same,normalized growth,"S. cerevisiae deletion strains, locus YPR141C, strain kar3, stronger effect = lower value",0.99
same,normalized growth,"S. cerevisiae deletion strains, locus YPR163C, strain tif3, stronger effect = lower value",0.973
same,normalized growth,"S. cerevisiae deletion strains, locus YPR167C, strain met16, stronger effect = lower value",0.97
same,normalized growth,"S. cerevisiae deletion strains, strain wtn01, stronger effect = lower value",0.944
same,normalized growth,"S. cerevisiae strains, strain wild type, stronger effect = lower value",0.963
